# Calls of active or inactive are those of the source. The calls were made as follows: active = hit-call score of the fitted dose curve at least 0.9, where 1 is the maximum; inactive = score below 0.9.
# Biological target: Bile acid receptor (Homo sapiens) (UniProt Q96RI1)
# Experiment: ATG_IR1_CIS: Attagene CIS-FACTORIAL HepG2 Assay for human Nuclear Receptor Subfamily 1 Group H Member 4 (NR1H4), IR1 submotif (AID 2282946)
# Conditions: IR1 reporter transcription, actives raise or lower the signal
# Outline: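 HepG2 cells transiently transfected with multiple cis-promoter-driven reporter units to measure endogenous transcription factor activity; 24 h exposure. Reporter mRNA read by RT-PCR, FAM labelling, HpaI digestion and capillary electrophoresis. Bidirectional fit versus DMSO.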
# Bile acid receptor (Homo sapiens), sequence (Q96RI1 whole entry, looked up): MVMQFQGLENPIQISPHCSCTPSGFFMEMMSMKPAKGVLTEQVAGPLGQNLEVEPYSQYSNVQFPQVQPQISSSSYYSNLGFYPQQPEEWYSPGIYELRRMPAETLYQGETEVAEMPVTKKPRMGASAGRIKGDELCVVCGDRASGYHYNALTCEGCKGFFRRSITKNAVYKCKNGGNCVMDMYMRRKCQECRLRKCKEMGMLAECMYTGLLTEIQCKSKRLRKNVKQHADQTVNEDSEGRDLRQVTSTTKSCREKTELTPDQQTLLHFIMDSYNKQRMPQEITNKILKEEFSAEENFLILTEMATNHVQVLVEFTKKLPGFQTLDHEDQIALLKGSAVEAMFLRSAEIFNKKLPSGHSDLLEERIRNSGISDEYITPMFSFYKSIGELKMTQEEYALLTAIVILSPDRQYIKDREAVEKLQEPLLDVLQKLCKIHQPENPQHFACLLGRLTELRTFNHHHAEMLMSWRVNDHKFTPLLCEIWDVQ
SMILES,outcome,AC50
COc1ccc(COC(C)=O)cc1,inactive,
C[Si](C)(C)O[Si](C)(C)C,inactive,
C1=CC2C3C=CC(C3)C2C1 (centres undefined),inactive,
CC(C)C(OC(=O)c1ccccc1)C(C)(C)COC(=O)c1ccccc1 (centres undefined),inactive,
CCOC(=O)C(C#N)=C(c1ccccc1)c1ccccc1,,100 µM (active)
CCC(C)=O,inactive,
O=C(O)CCCCCCCCC(=O)O,inactive,
CCC1(C)NC(=O)NC1=O (centres undefined),inactive,

# Test system: not listed separately
# Experiment: ATG_GRE_CIS: Attagene CIS-FACTORIAL HepG2 Assay for human Glucocorticoid Response Elements (GRE) (AID 2282947)
# Conditions: HepG2 GRE cis-reporter, Attagene multiplex mRNA; actives raise or lower the signal
# Outline: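 Transiently transfected HepG2 cells carrying GRE cis-reporter units (endogenous TF activity) dosed 24 h; reporter mRNA quantified by RT-PCR, 6-FAM labelling, HpaI digestion and capillary electrophoresis. Bidirectional fit versus DMSO baseline.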
row,SMILES,outcome
1,COCCOC(=O)c1ccccc1C(=O)OCCOC,inactive
2,ON=C1CCCCC1,inactive
3,Nc1ccc(NCCO)c([N+](=O)[O-])c1,inactive
4,C=C(C)[C@H]1CC=C(C)C(=O)C1,inactive
5,CCCCSCCCC,inactive
6,N#Cc1ccc(CC(=O)c2cccc(C(F)(F)F)c2)cc1,inactive
7,NCCNc1cccc2ccccc12,inactive
8,C=C(C)[C@@H]1CC=C(C)C(=O)C1,inactive
9,CCOC(=O)C1OC1c1ccccc1 (centres undefined),inactive
10,[O-]n1ccccc1=S.[O-]n1ccccc1=S.[Zn+2],inactive
11,CC1=NN(c2ccc(S(=O)(=O)O)cc2)C(=O)C1,inactive
12,O=Cc1ccccc1S(=O)(=O)O,inactive
13,CC1(C)CCC[C@]2(C)[C@H]3CCO[C@]3(C)CC[C@@H]12,inactive
14,C=CCOC(=O)CCCCCC,inactive
15,Cc1ccc2c(c1)C(=O)OC2=O,inactive
16,CC(C)(N=C=O)c1cccc(C(C)(C)N=C=O)c1,inactive

row,SMILES,outcome
1,CCCC(=O)OC(C)(C)Cc1ccccc1,inactive
2,CCOc1ccc(NC(=O)CC(C)=O)cc1,inactive
3,C=CCCC(=O)/C=C/C1C(C)=CCCC1(C)C (centres undefined),inactive
4,CCCCCCC(CO)CCCC (centres undefined),inactive
5,CCCSc1ccc2nc(NC(=O)OC)[nH]c2c1,inactive
6,CCCC(=O)c1ccccc1,inactive
7,C=C(C)C1CC=C(C)C(=O)C1 (centres undefined),inactive
8,CN1CCOCC1,inactive
9,C#CC(C)(O)CC(C)C (centres undefined),inactive
10,Cc1occc(=O)c1OC(=O)C(C)C,inactive
11,N[C@@H](Cc1cc(I)c(Oc2cc(I)c(O)c(I)c2)c(I)c1)C(=O)O,inactive
12,C=CCCCCCCCCCC,inactive
13,C=C[Si]1(C)O[Si](C)(C=C)O[Si](C)(C=C)O[Si](C)(C=C)O1 (centres undefined),inactive
14,CC1=CC[C@@]23C[C@@H]1C(C)(C)[C@@H]2CC[C@H]3C,inactive
15,Cc1ccc(-c2ccccc2)cc1,inactive
